High-throughput results from PubChem.
Most compounds without a hit are left out; they make up all but 4.1% or so of the library.
NALP3 yeast inh = blocks the NALP3 inflammasome reconstituted in yeast. AID 2825. inhibition, % at 10 µM. Yeast reconstituted NLRP3/ASC/caspase-1, beta-gal luminescence, 24 h. actives 0.39% (n = 330,000);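 active means inhibition of 50% or more; inactive means inhibition below 50%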
NALP1 yeast inh = NALP1 inhibition. S. cerevisiae NALP1/ASC/caspase-1 growth, X-gal OD620, 72 h. inhibition, % at 10 µM. actives 0.61% (n = 280,000); in the data active means inhibition mostly above about 24%, no sharp cut-off; inactive means mostly below about 32%
TIM10 inh = inhibits growth of TIM10 yeast strain; S. cerevisiae TIM10 strain growth, BacTiter-Glo luminescence, 24 h; inhibition, % at 10 µM; actives 1.4% (n = 330,000);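 active means inhibition of 40% or more at the single tested concentration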;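 further: wild-type TIM10 isogenic control strain grown at permissive 25 °C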
tim23-1 inh = tim23-1 yeast growth inhibition; S. cerevisiae tim23-1 growth, BacTiter-Glo luminescence, 24 h; inhibition, % at 20 µM; actives 1.3% (n = 330,000); AID 463212;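 active means growth inhibition of the mutant yeast at or above 50%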;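 further: temperature-sensitive mutant grown at 25 °C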
tim10-1 inh = tim10-1 yeast growth inhibition; actives 2.2% (n = 330,000); S. cerevisiae tim10-1 ts strain growth, BacTiter-Glo, 24 h; inhibition, % at 20 µM;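 active means inhibition of at least 40%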;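 further: mutant grown at 25 °C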
tim10-1 conf = tim10-1 yeast growth inhibition, confirmed. shares compounds with tim10-1 inh. S. cerevisiae tim10-1 ts strain growth, BacTiter-Glo, 24 h. inhibition, % at 20 µM. actives 56% (n = 7,400);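 active means inhibition of yeast growth at or above a set limit in either of two repeat tests at 20 µM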;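 further: tim10-1 mutant grown at permissive 25 °C to find synthetic lethal compounds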
TIM10 conf = confirmation of TIM10 yeast growth inhibitors | shares compounds with TIM10 inh | S. cerevisiae tim10 strain growth, BacTiter-Glo luminescence, 24 h | inhibition, % at 10 µM | actives 63% (n = 4,600) | AID 463215;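 active means inhibition of yeast growth at or above a set limit in either of two replicates at 10 µM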; further: this counterscreen used the strain with wild-type TIM10
Of the large screens only hits and unclear results are named; the others gave an inactive call (follow-up assays come after a bar, where shown).

O=C(CNC(=O)c1cn2ccccc2n1)Nc1ccc(F)c(F)c1	none (no result: NALP1 yeast inh)
CCCCNC(=S)N/N=C/c1ccc(C)s1	TIM10 inh 58, tim10-1 inh 57 | tim10-1 conf 42 | TIM10 conf 54
COc1cc(/C=C2/C(C)=C(C#N)c3nc(N)c(C#N)c(C)c32)ccc1OCC(=O)O	TIM10 inh 42, tim10-1 inh 41 | tim10-1 conf inactive | TIM10 conf 32
Cc1ccc(Nc2nc(N)nc(CSc3nc4ccccc4s3)n2)cc1	TIM10 inh 47.4, tim10-1 inh 46.8 | tim10-1 conf inactive | TIM10 conf inactive
Cc1ccc(-c2nn(-c3ccccc3)c3[nH]c(=O)c(CNCCN(C)C)cc23)cc1	none (no result: NALP3 yeast inh, TIM10 inh, tim23-1 inh, tim10-1 inh)
O=C(CN(C1CCCCC1)S(=O)(=O)c1ccc(F)cc1)NCCCO	none
CCCN(CCC)C1CC(=O)N(Cc2ccccc2)C1=O (stereo unspecified)	TIM10 inh 42, tim10-1 inh 53 | tim10-1 conf 47 | TIM10 conf 39
Cc1nc(NC(=O)CSc2nnc(C3CC3)n2C)sc1C	none
COc1ccccc1C(c1nnnn1CCc1ccccc1)N1CCN(c2ccccc2)CC1 (stereo unspecified)	none
O=C(CSc1nnc(COc2ccccc2)o1)N1CCOCC1	none
Cc1ccccc1-c1cc(-c2ccccc2O)n[nH]1	TIM10 inh 65, tim10-1 inh 45 | tim10-1 conf inactive | TIM10 conf inactive
Cc1cccc(N2C(=O)CC(Sc3ccccc3C(=O)O)C2=O)c1 (stereo unspecified)	NALP1 yeast inh 78, TIM10 inh 41, tim10-1 inh 49 | tim10-1 conf 46 | TIM10 conf inactive
O=C1NN=C(c2ccccc2)CC1c1ccc(Cl)cc1Cl (stereo unspecified)	TIM10 inh 42, tim10-1 inh 50 | tim10-1 conf 38 | TIM10 conf 57
CCOC(=O)C(C(=O)OCC)C(Nc1cccc(Br)c1)c1ccccc1 (stereo unspecified)	TIM10 inh 52.9, tim10-1 inh 55.1 | tim10-1 conf 37.0 | TIM10 conf 42.9
COc1cc(OC)cc(C(=O)OC(C)C(=O)NC2CCCc3ccccc32)c1 (stereo unspecified)	none (no result: NALP1 yeast inh)
COc1ccc2c(c1OC)C(=O)N1N=C(c3ccc(Br)cc3)CC21 (stereo unspecified)	TIM10 inh 40.0, tim10-1 inh 48.2 | tim10-1 conf 40.3 | TIM10 conf inactive
CCCCn1c(NCc2ccccn2)nc2ccccc21	none
O=c1c([N+](=O)[O-])c(NCCN2CCCCCC2)c2ccccc2n1-c1ccccc1	none
COc1ccc2[nH]c3c(c2c1)CCNC3C1CC=C(C)CC1 (stereo unspecified)	none
Cc1ccc(NC(=S)NNC(=S)NC2CCCCC2)cc1	none
Cc1cccc(NC(=S)N/N=C/c2ccc3c(c2)OCO3)c1	TIM10 inh 46.8, tim10-1 inh 41.6 | tim10-1 conf inactive | TIM10 conf inactive
C/C(=N\NC(=S)NC(C)C)c1ccc(Cl)c([N+](=O)[O-])c1	none
C#CCn1c(S(=O)(=O)Cc2ccc(OC)cc2)nc(-c2ccccc2)c1-c1ccccc1	TIM10 inh 45, tim10-1 inh 47 | tim10-1 conf 41 | TIM10 conf inactive
Cc1nc2c3cc(F)ccc3n(Cc3ccccc3)c2s1	TIM10 inh 47.7, tim10-1 inh 44.9 (no result: NALP1 yeast inh) | tim10-1 conf 35.7 | TIM10 conf 36.6
COc1cccc(N2CCN(CC(=O)Nc3nc(C)c(C(=O)N(C)C)s3)CC2)c1	none
Cc1ccc(Nc2cc(C)nc(-c3ccccc3O)n2)cc1	TIM10 inh 52.9, tim10-1 inh 58.5 | tim10-1 conf 58.5 | TIM10 conf 47.6
Cc1ccc(C(=O)COC(=O)c2cccs2)cc1	none
CC(C(=O)NCC1CCCCC1)N1CCc2ccccc2C1 (stereo unspecified)	none
Cc1ccc(NC(=O)CN2CCCN(S(=O)(=O)c3ccc(Br)s3)CC2)cc1	TIM10 inh 42, tim10-1 inh 44 | tim10-1 conf 32 | TIM10 conf inactive
CC(=O)Nc1ccc(S(C)(=O)=O)c(C)c1	none
Cc1cc(NCCOCCO)n2ncc(-c3ccc(Cl)cc3)c2n1	TIM10 inh 42, tim10-1 inh 57 | tim10-1 conf 44 | TIM10 conf 50
Cc1ccc2nc(-c3cccc(S(=O)(=O)N4CCCC4)c3)cn2c1	none
COCCOC(=O)C1=C(C)OC(N)=C(C#N)C1c1cc2cccc(C)c2nc1Cl (stereo unspecified)	none
O=C(Nc1ccccc1)/C(=C/c1ccc(F)cc1)NC(=O)c1ccco1	none
Cc1ccc2c(c1)c1n[nH]c(=S)nc1n2CCc1ccccc1	TIM10 inh 41, tim10-1 inh 46 | tim10-1 conf inactive | TIM10 conf 38
O=S(=O)(CCN(CCS(=O)(=O)C(F)(F)F)CC1CCCO1)C(F)(F)F (stereo unspecified)	TIM10 inh 45, tim10-1 inh 50 | tim10-1 conf 41 | TIM10 conf inactive
O=C(CSCc1ccccc1)N/N=C/c1ccccc1OCc1ccccc1	none
CC(C)c1ccc(NC(=S)NCc2cccs2)cc1	TIM10 inh 45, tim10-1 inh 56 | tim10-1 conf 36 | TIM10 conf 42
c1cc(C2CCCCC2)ccc1Oc1nc(N2CCOCC2)nc(N2CCOCC2)n1	TIM10 inh 52, tim10-1 inh 44 | tim10-1 conf inactive | TIM10 conf 33
CCn1cc(C(=O)NCCCN2CCC(C)CC2)c(=O)c2cc(S(=O)(=O)N3CCOCC3)ccc21	none
CCCN(CCC)CCCNC(=O)c1cc2cc3ccc(Cl)cc3nc2o1	TIM10 inh 60, tim10-1 inh 58 | tim10-1 conf 39 | TIM10 conf 41
CCN1CCN(C(=O)c2cc(COc3ccc(C(C)=O)cc3OC)on2)CC1	none
COc1ccc(CCNC(=O)CN(c2ccccc2OC)S(C)(=O)=O)cc1OC	none
CN1/C(=C\C(=O)Nc2cccc(Cl)c2)C(C)(C)c2ccccc21	TIM10 inh 40.5, tim10-1 inh 40.5 | tim10-1 conf 34.0 | TIM10 conf 42.9
Cc1nc2ccccn2c1C(=O)NNC(=O)Nc1cccc(C(F)(F)F)c1	none
S=C(NCc1cccs1)Nc1cccc(Cl)c1	TIM10 inh 47, tim10-1 inh 45 | tim10-1 conf 34 | TIM10 conf 43
